Results on 80 molecules are retold here after article PMC4336329 (PLoS ONE, 2015).

The whole screen tested about 310,000 compounds, of which about 14,000 (4.5%) showed an effect of 50% or more. The effect is printed as a negative number. For the sample, strong results were picked, then their nearest neighbours and some compounds at random.
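Also: peak tail current of the secondary pulse compared with the same well before compound.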

Chain of human ether-à-go-go-related gene (hERG) potassium channel (Q12809 whole entry, looked up): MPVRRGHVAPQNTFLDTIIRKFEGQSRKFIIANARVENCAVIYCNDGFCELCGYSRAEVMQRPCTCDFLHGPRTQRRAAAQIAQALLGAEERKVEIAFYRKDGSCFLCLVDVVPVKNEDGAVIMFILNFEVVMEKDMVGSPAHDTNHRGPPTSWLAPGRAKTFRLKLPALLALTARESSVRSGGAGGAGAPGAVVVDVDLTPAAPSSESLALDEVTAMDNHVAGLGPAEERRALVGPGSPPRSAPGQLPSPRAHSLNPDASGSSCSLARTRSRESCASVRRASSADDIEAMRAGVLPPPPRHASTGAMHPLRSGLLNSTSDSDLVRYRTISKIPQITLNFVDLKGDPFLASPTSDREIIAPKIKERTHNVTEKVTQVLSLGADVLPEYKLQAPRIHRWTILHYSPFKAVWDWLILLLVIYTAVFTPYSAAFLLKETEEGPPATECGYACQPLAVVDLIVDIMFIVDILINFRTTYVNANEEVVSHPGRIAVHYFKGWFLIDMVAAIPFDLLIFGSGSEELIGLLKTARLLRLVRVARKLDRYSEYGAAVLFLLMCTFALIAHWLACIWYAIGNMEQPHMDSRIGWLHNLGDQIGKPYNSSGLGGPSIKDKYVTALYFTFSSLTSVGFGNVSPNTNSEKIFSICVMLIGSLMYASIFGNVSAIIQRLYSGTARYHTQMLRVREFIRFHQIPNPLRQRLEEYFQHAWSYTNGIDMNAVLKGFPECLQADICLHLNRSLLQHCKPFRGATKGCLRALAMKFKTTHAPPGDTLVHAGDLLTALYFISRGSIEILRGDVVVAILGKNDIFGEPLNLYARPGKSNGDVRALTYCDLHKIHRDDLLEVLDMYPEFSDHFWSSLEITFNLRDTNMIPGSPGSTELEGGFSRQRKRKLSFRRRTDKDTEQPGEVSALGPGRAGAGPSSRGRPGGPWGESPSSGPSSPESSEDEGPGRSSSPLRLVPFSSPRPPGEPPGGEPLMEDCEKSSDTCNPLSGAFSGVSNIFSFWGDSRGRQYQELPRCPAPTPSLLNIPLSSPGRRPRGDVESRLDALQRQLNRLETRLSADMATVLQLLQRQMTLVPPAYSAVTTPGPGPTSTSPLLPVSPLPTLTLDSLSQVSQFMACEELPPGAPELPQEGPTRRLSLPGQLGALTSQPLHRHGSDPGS

The experiment has as its target human ether-à-go-go-related gene (hERG) potassium channel (human, UniProt Q12809). Kind of experiment: primary screen, population patch clamp on CHO cells stably expressing hERG; higher = less effect of the substance.
On to `Cc1ccc(NC(=O)C2CCN(S(=O)(=O)c3c(C)n[nH]c3C)CC2)nc1`, for which the “hERG current change (%, negative = inhibition) at 10uM” value is -23%.
For `Cn1nnnc1NCc1ccccc1F` the value was 4.52%.
For `O=[N+]([O-])c1cc(/C=N\O)ccc1Oc1ccc(F)cc1` the value was -72.1%.
Turning to `CCN(CC)CCCNC(=O)c1csc(Nc2cccc3ccccc23)n1`, the “hERG current change (%, negative = inhibition) at 10uM” value is -71.6%.
As for `O=C(NCCCc1ccccc1)C1CCN(S(=O)(=O)c2ccc(F)cc2)CC1`, the “hERG current change (%, negative = inhibition) at 10uM” value is -60.7%.
As for `COc1ccc(C(=O)O)cc1S(=O)(=O)Nc1ccc(C)cc1`, the “hERG current change (%, negative = inhibition) at 10uM” value is 23.1%.
For `CCCNC(=O)c1ccc2nc(-c3ccccc3)c(-c3ccccc3)nc2c1` the value was 9.38%; for `O=C(CSc1ncccn1)Nc1ccccc1`, 3.55%; for `OC(CNCCC(c1ccccc1)c1ccccc1)COc1ccccc1` (centres unmarked), -71.4%.
Regarding `Cc1ccc(C(=O)N/C(=C\c2cccc([N+](=O)[O-])c2)C(=O)NC(Cc2ccccc2)C(=O)O)cc1` (centres unmarked), the “hERG current change (%, negative = inhibition) at 10uM” value was found to be 15.3%.
Take `OC(COCc1cccs1)CN1CCN(c2ccccn2)CC1` (centres unmarked): the “hERG current change (%, negative = inhibition) at 10uM” value was -52.5%.
For `COC(=O)NNC(=O)c1ccc(Cl)cc1Cl` the value was 19.8%.
For `Cc1cc(C)cc(C(=O)OCC(=O)N2CCCC2)c1` the value was 9.79%; for `Cc1cccc(Cc2nnc(CCC(=O)N(C)C3CCOC3)o2)c1` (centres unmarked), 18.6%.
For `O=C(NCCc1csc(-c2cccnc2)n1)c1cccc(Cl)c1`, the “hERG current change (%, negative = inhibition) at 10uM” value is -17.7%.
For `NC(=O)Cn1cc(C(=O)c2ccccc2F)c2ccccc21` the value was 25.1%.
For `O=C(COC(=O)c1cc([N+](=O)[O-])ccc1Cl)NC1CCCC1` the value was -26.8%; for `Cc1ccc(Oc2ccc(C(=O)NC3CCSC3=O)cn2)cc1` (centres unmarked), 12%; for `COc1ccc(-c2cc(=NCC(=O)O)c3ccccc3o2)cc1.[O-][Cl+3]([O-])([O-])O`, -31.5%.
For `N#C/C(=C\c1ccco1)C(=O)NCc1ccccc1`, the “hERG current change (%, negative = inhibition) at 10uM” value was 4.87%.
Take `c1ccc(-c2nnc(SCc3nc4ccccc4[nH]3)n2Cc2ccco2)nc1`: the “hERG current change (%, negative = inhibition) at 10uM” value is -8.18%.
Consider `Cl.O=C(c1cccs1)c1coc2ccc(O)c(CN(CCO)CCO)c12`, for which the “hERG current change (%, negative = inhibition) at 10uM” value is reported as -41%.
Consider `COCC(C)N=C1NN=C(c2cc(C)n(Cc3ccccc3Cl)c2C)CS1` (centres unmarked), for which the “hERG current change (%, negative = inhibition) at 10uM” value stood at -9.9%.
On to `Cc1c(NC(NC(=O)CF)C(Cl)(Cl)Cl)c(=O)n(-c2ccccc2)n1C` (centres unmarked), for which the “hERG current change (%, negative = inhibition) at 10uM” value is reported as 4.94%.
On to `COC(=O)C1CCN(Cc2nnc(-c3ccccc3)o2)CC1`, for which the “hERG current change (%, negative = inhibition) at 10uM” value worked out at 16.1%.
For `CCOc1ncccc1C(=O)OCC(=O)Nc1ccc(C)c(S(=O)(=O)N2CCOCC2)c1` the value was -27%; for `O=C1CCc2cc(S(=O)(=O)N3CCC(C(=O)NC4CCCC4)CC3)ccc2N1`, -4.68%; for `CC(C)(C)NC(=O)NC(=O)C[n+]1ccc(Cc2ccc([N+](=O)[O-])cc2)cc1.[Cl-]`, -5.27%.
As for `Cl.OC(COCc1ccccc1)CN1CCCC1` (centres unmarked), the “hERG current change (%, negative = inhibition) at 10uM” value came to -6.03%.
Consider `O=C1C2C3C=CC(C3)C2C(=O)N1c1cccc2ccccc12` (centres unmarked), for which the “hERG current change (%, negative = inhibition) at 10uM” value came out at 18.7%.
With `CCn1cc(/C=C(\NC(=O)c2ccccc2Cl)C(=O)N2CCOCC2)c2ccccc21`, the “hERG current change (%, negative = inhibition) at 10uM” value was found to be -2.35%.
In the case of `NNc1n[nH]c(=S)n1N`, the “hERG current change (%, negative = inhibition) at 10uM” value is reported as 15.2%.
Regarding `CCN(c1ccccc1C)S(=O)(=O)c1cc2c3c(c1)CCC(=O)N3CCC2`, the “hERG current change (%, negative = inhibition) at 10uM” value was -11.2%.
Turning to `CS(=O)(=O)N1CCN(CC2CC3C=CC2C3)CC1.O=C(O)C(=O)O` (centres unmarked), the “hERG current change (%, negative = inhibition) at 10uM” value is recorded as 5.01%.
In the case of `CCOC(=O)C1CCN(c2c(N3CCCC(C(=O)OCC)C3)c(=O)c2=O)CC1` (centres unmarked), the “hERG current change (%, negative = inhibition) at 10uM” value stood at -22.8%.
On to `CCOc1cccc(-c2nn3c(-c4ccccn4)nnc3s2)c1`, for which the “hERG current change (%, negative = inhibition) at 10uM” value is reported as 6.33%.
As for `COc1ccc2ccccc2c1CNCCN1CCOCC1.Cl`, the “hERG current change (%, negative = inhibition) at 10uM” value is reported as 14.4%.
For the molecule `O=C(CCN1C(=O)C2C3C=CC(C3)C2C1=O)N1CCN(c2ccccc2F)CC1` (centres unmarked), the “hERG current change (%, negative = inhibition) at 10uM” value is -4.87%.
As to `CCN(CC)S(=O)(=O)c1cccc(NC(=O)c2cncc(Br)c2)c1`, the “hERG current change (%, negative = inhibition) at 10uM” value is on record as -69.9%.
For the molecule `COc1ccc(C(=O)C2CCN(CC(=O)Nc3ccccc3F)CC2)cc1`, the “hERG current change (%, negative = inhibition) at 10uM” value is -17.2%.
Take `O=C(NCCc1ccccc1)c1ccccc1SCC(=O)N1CCCC1`: the “hERG current change (%, negative = inhibition) at 10uM” value is listed as -51.3%.
On to `COCCCNC(=O)c1ccc(N(C)S(=O)(=O)c2ccc(OC)cc2)cc1`, for which the “hERG current change (%, negative = inhibition) at 10uM” value amounted to -20.6%.
Turning to `O=C(c1cccc(S(=O)(=O)N2CCCCCC2)c1)N1CCN(c2ccccc2)CC1`, the “hERG current change (%, negative = inhibition) at 10uM” value was -68.8%.
On to `COc1ccc(S(=O)(=O)N2CCC(C(=O)NCCCc3ccccc3)CC2)cc1`, for which the “hERG current change (%, negative = inhibition) at 10uM” value was -35.9%.
For `Cc1nn(-c2ccccc2)c(N2CCCC2)c1/C=C1\N=C(c2ccccc2)OC1=O` the value was 11.7%.
For `Cc1nnc(Nc2ccc3c(c2)OCO3)c2ccccc12` the value was -7.51%.
`CSc1ccc(NC(=O)NCCCN2CCN(c3ccccc3F)CC2)cc1`: the “hERG current change (%, negative = inhibition) at 10uM” value was -55.1%.
Take `CC(=O)N1Cc2cc(N)ccc2Oc2ccccc21`: the “hERG current change (%, negative = inhibition) at 10uM” value is reported as 9.9%.
For `CN1CCN(S(=O)(=O)c2cc(C(F)(F)F)ccc2Cl)CC1.Cl` the value was 10.4%.
In the case of `Cc1ccc(CN2CCN(CC(=O)N/N=C/c3ccc(C)o3)CC2)cc1`, the “hERG current change (%, negative = inhibition) at 10uM” value was -64.2%.
For `C=CCn1c(=N)c(C(=O)NCCCOC)cc2c(=O)n3cccc(C)c3nc21` the value was -73.5%.
Take `Cc1nc2ccc(S(=O)(=O)NCC(=O)NCc3ccc(Cl)cc3)cc2s1`: the “hERG current change (%, negative = inhibition) at 10uM” value is recorded as 17.4%.
For the molecule `O=C(CC12CC3CC(CC(C3)C1)C2)Nc1cccc2ncccc12`, the “hERG current change (%, negative = inhibition) at 10uM” value is -23%.
In the case of `CCOC(=O)c1c(NC(C)=O)sc2c(O)c(Br)ccc12`, the “hERG current change (%, negative = inhibition) at 10uM” value is 6.88%.
For `CC(C)(Oc1ccc(Cl)cc1)C(=O)NC1CC1` the value was 1.41%; for `COc1ccc(/C=N\NC(=O)c2ccccc2)cc1COc1ccc(F)cc1`, -0.876%.
Turning to `Cc1cc(O)c(CN2CCN(c3ccccc3)CC2)cc1C`, the “hERG current change (%, negative = inhibition) at 10uM” value is on record as 3.98%.
For `Cc1nn(C)c(NC(=O)c2ccc(Cl)cc2Cl)c1Br` the value was -11.4%; for `O=C(c1ccc(CS(=O)Cc2ccccc2Cl)o1)N1CCN(c2ccccn2)CC1` (centres unmarked), -5.66%; for `CN(Cc1nc(-c2ccncc2)no1)S(=O)(=O)c1ccccc1`, 3.91%.
On to `Cc1cc(/C=C2/C(=N)N3C(=NC2=O)SN=C3S(C)(=O)=O)c(C)n1-c1ccc(F)cc1`, for which the “hERG current change (%, negative = inhibition) at 10uM” value is 47.6%.
Take `COc1ccc(N2CCN(CCC3Oc4cc([N+](=O)[O-])ccc4NC3=O)CC2)cc1` (centres unmarked): the “hERG current change (%, negative = inhibition) at 10uM” value is reported as -19.1%.
Take `CCOC(=O)C(C)On1c(-n2nc(C)cc2C)nc2ccccc2c1=O` (centres unmarked): the “hERG current change (%, negative = inhibition) at 10uM” value is listed as 9.29%.
For `Cc1ccc2nc(N(CCN(C)C)C(=O)c3cc(Cl)sc3Cl)sc2c1.Cl` the value was 7.55%.
Turning to `CCOc1ccc(N(CC(=O)NC2CCCCC2)C(=O)CCC(=O)Nc2ccccn2)cc1`, the “hERG current change (%, negative = inhibition) at 10uM” value came to -23.3%.
Consider `CCCc1nn(C)c2c(=O)[nH]c(-c3cc(S(=O)(=O)Nc4ccc(NC(C)=O)cc4)ccc3OCC)nc12`, for which the “hERG current change (%, negative = inhibition) at 10uM” value is recorded as -21.2%.
On to `O=C1Cc2ccccc2C(=O)N1Cc1cccc(Cl)c1`, for which the “hERG current change (%, negative = inhibition) at 10uM” value came to 11.5%.
Take `CC(C)CCn1cnc2c(oc3nc4c(cc32)CCCC4)c1=O`: the “hERG current change (%, negative = inhibition) at 10uM” value was -16.6%.
On to `CC(=O)NCCC(=O)Nc1cc(S(=O)(=O)N2CCCCC2)ccc1Oc1cccc(C)c1`, for which the “hERG current change (%, negative = inhibition) at 10uM” value is given as -68%.
For `Cc1ccc(S(=O)(=O)N(CC(=O)NCc2cccnc2)C2CCCCC2)cc1` the value was -63.3%; for `CCCCOc1ccccc1P(=O)(O)CP(=O)(c1ccccc1)c1ccccc1`, -3.64%; for `CCn1cc(C(=O)OCC(=O)N2C(C)CCCC2C)c(=O)c2ccc(C)nc21` (centres unmarked), 11%.
As for `O=C(COc1ncnc2sccc12)N1CCc2ccccc2C1`, the “hERG current change (%, negative = inhibition) at 10uM” value came out at 0.518%.
Regarding `Cc1cc(C(=O)Nc2ccccc2N2CCOCC2)c2ccccc2n1`, the “hERG current change (%, negative = inhibition) at 10uM” value is recorded as -15.5%.
Turning to `COc1ccc(-c2cc(C(=O)NCC3CCCO3)c3ccccc3n2)c(OC)c1` (centres unmarked), the “hERG current change (%, negative = inhibition) at 10uM” value is -0.667%.
Take `CCCCN(C)C(=O)c1cn(CC)c2nc(C)ccc2c1=O`: the “hERG current change (%, negative = inhibition) at 10uM” value is -3.49%.
As for `COc1ccccc1N1CCN(C(=O)CN(c2ccc(C)c(C)c2)S(C)(=O)=O)CC1`, the “hERG current change (%, negative = inhibition) at 10uM” value is -6.02%.
For the molecule `CCOC(=O)N1CCN(c2ccc(S(=O)(=O)N(Cc3ccccc3)Cc3ccccc3)cn2)CC1`, the “hERG current change (%, negative = inhibition) at 10uM” value was -4.41%.
On to `Cc1cc(N2CCCCCC2)nc2ccccc12.O=C(O)C(=O)O`, for which the “hERG current change (%, negative = inhibition) at 10uM” value is -56.1%.
Consider `O=C(OCc1cc(Cl)ccc1OC(F)F)c1cncc(Br)c1`, for which the “hERG current change (%, negative = inhibition) at 10uM” value was 5.33%.
